HT1080 IDH1KD tx = qHTS for induction of synthetic lethality in tumor cells producing 2HG: qHTS for the HT-1080-IDH1KD cell line | Potency, µM (series often up to 46.1 µM), for inactives: at the top dose activity, negative = toxicity, most hits filed as cytotoxic | AID 686971, 2013 | HT-1080 IDH1 knockdown viability, ATP luminescence, 48 h | hit rate 2% among 360,000;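 note: potency is the fitted concentration of half-maximal effect; 0% = DMSO wells and -100% = cell-free medium wells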
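Luminescent ATP read-out (CellTiter-Glo, 10 min at room temperature) after 48 h compound exposure at 37 °C gave viability of IDH1-knockdown HT-1080 cells. Activity was normalised to DMSO and cell-free wells, then fitted as concentration-response curves.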
DT40 TDP1 no CPT = qHTS for Inhibitors of human tyrosyl-DNA phosphodiesterase 1 (TDP1): qHTS in cells in absence of CPT; DT40 Tdp1-/- hTDP1 cells, no CPT, ATP luminescence, 48 h; Potency, µM (doses to about 46.2 µM), for the others: at the top dose activity change, negative = growth inhibition, usual class: inhibitors; hit rate 15% among 420,000; note: potency is the fitted concentration of half-maximal effect; nearly all actives have a fitted effect of over 55% in size
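A cellular qHTS used chicken DT40 cells lacking endogenous Tdp1 but carrying stably transfected human TDP1. Compounds were applied without camptothecin, and cell growth kinetics were judged by ATP-dependent luminescence after ≥48 hr.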
HT1080-NT tox = qHTS for induction of synthetic lethality in tumor cells producing 2HG: qHTS for the HT-1080-NT fibrosarcoma cell line | HT-1080-NT fibrosarcoma viability, CellTiter-Glo ATP luminescence, 48 h | Potency, µM (top dose mostly 46.1 µM), without a hit: top-dose activity, negative = less viability, most hits filed as cytotoxic | hit rate 1.6% among 360,000 | AID 686970, 2013;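 note: NT is the 2HG producing partner of a matched IDH1 knockdown line; potency is the fitted concentration of half-maximal effect; 0% = DMSO-treated cells and -100% = media-only wells without cells; nearly all actives have a fitted effect of over 55% in size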
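A 48-hour cytotoxicity screen used HT-1080-NT cells plated 2 hours before compound delivery. ATP-based CellTiter-Glo luminescence measured viability, normalized to DMSO and no-cell controls.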
DT40 TDP1 CPT = qHTS for Inhibitors of human tyrosyl-DNA phosphodiesterase 1 (TDP1): qHTS in cells in presence of CPT | chicken DT40 Tdp1-/-;hTDP1 cells + 20 nM CPT, ATP luminescence, 48 h | Potency, µM (series often up to 46.2 µM), inactives show top-dose activity change, negative = growth inhibition, most hits filed as inhibitors | hit rate 12% among 420,000 | AID 686979, 2013; note: potency is the fitted concentration of half-maximal effect; nearly all actives have a fitted effect of over 55% in size
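Cell growth measured by CellTiter-Glo luminescence after a minimum 48 h, 37 C compound exposure with 20 nM CPT in Tdp1-knockout DT40 cells stably expressing hTDP1, seeded 400/well; qHTS titration format.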
IL1B secr inh = qHTS for Inhibitors of Inflammasome Signaling: IL-1-beta AlphaLISA Primary Screen; hit rate 4.7% among 360,000; THP-1 LPS/ATP IL-1B secretion, AlphaLISA, 16 h; hits give low values; activity change, % at 57.5 µM; in the data active = activity change below about -50%; inconclusive = mostly about -30% to -49%
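Secreted IL-1B measured by AlphaLISA bead assay after 16 h compound exposure of THP-1 cells; compounds (final up to 57.5 uM) added 1 h before LPS (250 ng/mL) and ATP (1.25 mM) stimulation; lower signal means less secretion.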
* marks the source's active call; other numbers are inactive results; [ ] = another dose, or the depositor's remark. Shown are actives, neighbours in structure and some others; about 19% of the full set was active somewhere. Unless noted, calls come from the whole dose curve; as a rule, active = well fitted curve in the direction sought with a large enough effect; inconclusive = small, poorly fitted or top-dose-only effect, or another doubt; inactive = no such curve, though single readings can be large; an effect the other way counts as inactive or inconclusive. Unless noted, % is set by controls: 0 for no effect and ±100 for the full control effect.

CC1CC(C)CN(S(=O)(=O)c2ccc(C(=O)NCc3ccc4c(c3)OCO4)cc2)C1 (stereo not given) was read as HT1080 IDH1KD tx -13%, DT40 TDP1 no CPT inconclusive, HT1080-NT tox -13%, DT40 TDP1 CPT 16µM* and IL1B secr inh 0.
For CCOC(=O)C1=CC[C@@H](c2ccccc2)N(S(=O)(=O)c2ccc(C)cc2)[C@H]1C=C(C)C the results were HT1080 IDH1KD tx inconclusive, DT40 TDP1 no CPT 12µM*, HT1080-NT tox -21%, DT40 TDP1 CPT 16µM* and IL1B secr inh 9.
`COCC(=O)N(Cc1cc2ccc(C)cc2[nH]c1=O)c1ccc(C)cc1C` gave HT1080 IDH1KD tx 6%, DT40 TDP1 no CPT -9%, HT1080-NT tox -12%, DT40 TDP1 CPT -4% and IL1B secr inh 12.
For O=C(O)CCSc1nc2ccccc2n1Cc1ccccc1 the results were HT1080 IDH1KD tx -1%, DT40 TDP1 no CPT 0%, HT1080-NT tox 9%, DT40 TDP1 CPT -11% and IL1B secr inh 40.
Screening Cc1ccc(S(=O)(=O)Nc2cccc(C(=O)NCC(c3ccco3)N3CCCCC3)c2)cc1F (stereo not given) returned HT1080 IDH1KD tx -6%, DT40 TDP1 no CPT 21µM*, HT1080-NT tox -4%, DT40 TDP1 CPT inconclusive and IL1B secr inh -66*.
`CCCOc1ccc(C(F)(F)F)cc1NC(=O)c1cc(C)on1` gave HT1080 IDH1KD tx 1%, DT40 TDP1 no CPT 7%, HT1080-NT tox 1%, DT40 TDP1 CPT -6% and IL1B secr inh -19.
For COc1ccc(Nc2nc3c(S(=O)(=O)c4ccccc4)nnn3c3ccc(Cl)cc23)cc1 the results were DT40 TDP1 no CPT 9.2µM* and DT40 TDP1 CPT 6.5µM*.
Screening C=Cc1ccc(CSc2cc(C)nc3nc(C)nn23)cc1 returned HT1080 IDH1KD tx -11%, DT40 TDP1 no CPT inconclusive, HT1080-NT tox -9%, DT40 TDP1 CPT inconclusive and IL1B secr inh 69.
O=C(CN1C(=O)c2cccnc2Oc2ccc(Cl)cc21)Nc1ccccc1F was read as HT1080 IDH1KD tx -16%, DT40 TDP1 no CPT 18µM*, HT1080-NT tox 1%, DT40 TDP1 CPT inconclusive and IL1B secr inh 5.
NC(N)=NC(N)=Nc1ccc(SC(F)(F)F)cc1 was read as HT1080 IDH1KD tx -15%, DT40 TDP1 no CPT 9.2µM*, HT1080-NT tox -15%, DT40 TDP1 CPT 10µM* and IL1B secr inh -20.
CCN(CC)S(=O)(=O)c1ccc(Cl)c(NC(=O)COC(=O)c2c(C)noc2C)c1 was read as HT1080 IDH1KD tx -3%, DT40 TDP1 no CPT 21µM*, HT1080-NT tox -2%, DT40 TDP1 CPT inconclusive and IL1B secr inh 22.
`CCNC(=O)CSc1nnc(-c2ccc(OC)cc2)n1CC(C)C` gave HT1080 IDH1KD tx 12%, DT40 TDP1 no CPT -3%, HT1080-NT tox -2%, DT40 TDP1 CPT -7% and IL1B secr inh -5.
Cc1nc(N)sc1-c1csc(Nc2ccccc2)n1 was read as HT1080 IDH1KD tx -5%, DT40 TDP1 no CPT inconclusive, HT1080-NT tox -3%, DT40 TDP1 CPT inconclusive and IL1B secr inh -2.
For CCN(CC)S(=O)(=O)c1ccc(/C=C/C(=O)OCC(=O)NCc2ccco2)cc1 the results were HT1080 IDH1KD tx 4%, DT40 TDP1 no CPT inconclusive, HT1080-NT tox -7%, DT40 TDP1 CPT 9.2µM* and IL1B secr inh -10.
Screening O=C(Nc1ccccc1)NC1CCCc2ccccc21 (stereo not given) returned HT1080 IDH1KD tx -2%, DT40 TDP1 no CPT 18µM*, HT1080-NT tox 9%, DT40 TDP1 CPT inconclusive and IL1B secr inh -12.
Screening COc1ccc(CCNC(=O)c2ccc(-c3ccc([N+](=O)[O-])cc3Cl)o2)cc1OC returned HT1080 IDH1KD tx -29%, DT40 TDP1 no CPT 8.2µM*, HT1080-NT tox -22%, DT40 TDP1 CPT 7.3µM* and IL1B secr inh inconclusive.
`Cn1cc(-c2nnnn2-c2cccc(C(F)(F)F)c2)c(C(F)(F)F)n1` gave HT1080 IDH1KD tx -1%, DT40 TDP1 no CPT -22%, HT1080-NT tox -3%, DT40 TDP1 CPT -19% and IL1B secr inh 38.
Screening O=C(NCCCNc1ccc([N+](=O)[O-])cc1)C(F)(F)F returned HT1080 IDH1KD tx 14%, DT40 TDP1 no CPT 10%, HT1080-NT tox 9%, DT40 TDP1 CPT 4% and IL1B secr inh -5.
`C=CCn1c(=O)c2c(nc(-c3ccccc3)n2C)n(C)c1=O` gave DT40 TDP1 no CPT 0% and DT40 TDP1 CPT -27%.
`O=C1CC(C(=O)N2CCN(c3ccccn3)CC2)CN1Cc1ccccc1Cl` (stereo not given) gave HT1080 IDH1KD tx 6%, DT40 TDP1 no CPT -3%, HT1080-NT tox 6%, DT40 TDP1 CPT -2% and IL1B secr inh -12.
Screening Cc1ccc(S(=O)(=O)N2CCN(c3ccnc4cc(Cl)ccc34)CC2)cc1 returned HT1080 IDH1KD tx -29%, DT40 TDP1 no CPT 23µM*, HT1080-NT tox inconclusive, DT40 TDP1 CPT 23µM* and IL1B secr inh -81*.
`Cc1ccc(-n2c(=O)c3c4c(sc3n(CC(=O)c3ccc(Cl)cc3)c2=O)CCC4)cc1C` gave DT40 TDP1 no CPT -13% and DT40 TDP1 CPT -6%.
`O=C(O)c1cccc(NC(=O)c2cccc(S(=O)(=O)N3CCc4ccccc4C3)c2)c1` gave HT1080 IDH1KD tx -2%, DT40 TDP1 no CPT 15%, HT1080-NT tox -1%, DT40 TDP1 CPT -6% and IL1B secr inh 0.
CCC1Cc2[nH]c(=S)[nH]c(=O)c2C(c2ccc(F)cc2)O1 (stereo not given) was read as HT1080 IDH1KD tx 16%, DT40 TDP1 no CPT 10%, HT1080-NT tox -1%, DT40 TDP1 CPT 7% and IL1B secr inh 13.
For Cc1ccc(C)c(CC(=O)N2CCCCC2c2cc(C(=O)Nc3cccc(C#N)c3)no2)c1 (stereo not given) the results were HT1080 IDH1KD tx inconclusive, DT40 TDP1 no CPT 23µM*, HT1080-NT tox inconclusive, DT40 TDP1 CPT 23µM* and IL1B secr inh 20.
Screening CCCn1c(N)c(C(=O)CN(C)CC(=O)Nc2c(Cl)cccc2Cl)c(=O)[nH]c1=O returned HT1080 IDH1KD tx -2%, DT40 TDP1 no CPT 23µM*, HT1080-NT tox -1%, DT40 TDP1 CPT 16µM* and IL1B secr inh inconclusive.
`CCN(CC)c1ccc(C=Nc2cc(C)ccc2C)c(O)c1` gave HT1080 IDH1KD tx -8%, DT40 TDP1 no CPT inconclusive, HT1080-NT tox 1%, DT40 TDP1 CPT -9% and IL1B secr inh -2.
